This note sets out measurements from PubChem BioAssay.

In general, inhibition refers to the relative decrease from the control value, in per cent.

The structures appear in SMILES notation. Active and inactive are the calls of the source. How the calls were made is not given here.

Pantothenate synthetase (Mycobacterium tuberculosis (strain ATCC 25618 / H37Rv)), sequence (P9WIL5 whole entry, looked up): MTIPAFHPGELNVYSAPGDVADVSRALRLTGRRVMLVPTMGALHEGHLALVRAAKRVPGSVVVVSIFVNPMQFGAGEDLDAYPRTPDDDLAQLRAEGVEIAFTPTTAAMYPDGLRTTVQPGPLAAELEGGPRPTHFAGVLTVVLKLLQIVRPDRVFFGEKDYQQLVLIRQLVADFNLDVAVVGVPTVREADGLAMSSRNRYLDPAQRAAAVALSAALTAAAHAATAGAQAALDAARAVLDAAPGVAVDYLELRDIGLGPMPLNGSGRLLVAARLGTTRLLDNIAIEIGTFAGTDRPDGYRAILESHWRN

This experiment concerns the target Pantothenate synthetase (Mycobacterium tuberculosis (strain ATCC 25618 / H37Rv)) (UniProt P9WIL5). Description: Recombinant Mtb pantothenate synthetase (PanC) inhibitors, coupled enzyme, confirmatory (AID 375).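 Further: 0% = full reaction with vehicle and 100% = no enzyme background.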 Conditions: coupled enzyme assay; at 10 µM, active compounds read high.
As to `CCSc1nnc(NC(=O)C2CCCN(S(=O)(=O)c3cnc[nH]3)C2)s1` (stereo unspecified), the inhibition is 7% (inactive).

`CC(=O)Nc1cccc(NC(=O)c2oc3ccccc3c2C)c1`: the inhibition is 0% (inactive). The figure for `CN1CCN(C2=Nc3cc(Cl)ccc3Nc3ccccc32)CC1` is 8% (inactive); for `CCCCSc1cc(C)nc2ncnn12` it is 0% (inactive); for `Cc1nc2sc(C(c3ccc(Br)cc3)N3CC(C)OC(C)C3)c(O)n2n1` (stereo unspecified) it is 0% (inactive). With `CCCC(C)c1nnc(NC(=O)C2CCCO2)s1` (stereo unspecified), the inhibition is 0% (inactive).
